From PubChem
Only some compounds are listed: those with a hit (about 11% of all), similar ones and a draw of the others.
VACV Venus inh: inhibitors of vaccinia virus (Venus reporter); Vaccinia virus Venus reporter expression, fluorescence; Potency, µM (doses to about 36.5 µM), for the others: at the top dose activity change, negative = inhibition, actives largely listed as inhibitors; 0.46% of 330,000 active; AID 720580; calls by dose curve; tested in A549 cells; also: % is scaled to controls: 0 for no effect and ±100 for the full control effect; nearly all actives have a fitted effect of over 30% in size
HCV inh: inhibitors of hepatitis C virus infection | 3.4% of 340,000 active | Potency, µM (highest dose often 41.8 µM), for the others: at the top dose activity change, negative = inhibition, usual class: inhibitors | Huh7.5.1 HCVcc-Cre infection, luciferase reporter, 44 h; also: % is scaled to controls: 0 for no effect and ±100 for the full control effect
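After 44 h co-culture of compound, cells and HCVcc-Cre (~0.5 moi), substrate is added for 15 min at room temperature and luciferase measured over 15 sec. Cells were seeded at 1,000/well and pre-cultured 4 h.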
Pf growth 96h: inhibits malaria parasite growth, 96 h. Potency, µM (top dose mostly 28.7 µM), for inactives: at the highest dose activity change, negative = inhibition, usual class: inhibitors. 6.9% of 320,000 active. P. falciparum luciferase reporter growth, 96 h. AID 504834; also: % is scaled to controls: 0 for no effect and ±100 for the full control effect
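Plates of compound plus infected erythrocytes (2% hematocrit, 0.05% parasitemia final) incubate 96 hours, 37 C, 5% CO2. Detection reagent added; reduced luminescence from the parasites' luciferase reporter flags inhibition.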
Pf growth 48h: P. falciparum growth inhibition at 48 hours (one generation). P. falciparum luciferase growth in erythrocytes, 48 h. Potency, µM (doses to about 28.7 µM), for inactives: at the highest dose activity change, negative = inhibition, hits mostly inhibitors. 5.9% of 310,000 active. AID 504832; also: % is scaled to controls: 0 for no effect and ±100 for the full control effect
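Luminescence readout; reporter = integrated firefly luciferase in P. falciparum. RBC culture at 2% hematocrit, 0.1% parasitemia final, 37 C/5% CO2; decreased signal taken as growth inhibition.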
Vaccinia mCherry: inhibitors of vaccinia virus infection (mCherry reporter signal). Vaccinia virus mCherry reporter infection, fluorescence. Potency, µM (series often up to 36.5 µM), inactives show at the top dose activity change, negative = inhibition, most hits filed as inhibitors. 0.63% of 310,000 active. AID 720579; calls by dose curve; tested in A549 cells; also: % is scaled to controls: 0 for no effect and ±100 for the full control effect; nearly all actives have a fitted effect of over 35% in size
NS1 function inh: blocks influenza NS1 protein function; Potency, µM (highest dose often 46.1 µM), inactives show at the top dose activity, positive = more growth; AID 2326; 0.4% of 270,000 active; calls by dose curve; also: actives are rising curves; nearly all actives have a fitted effect of over 50% in size
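Growth recovery, yeast-based: influenza A NS1 expressed in S. cerevisiae causes slow growth, and suppressors are detected by OD600. The parent strain without NS1 is used as positive control.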
An asterisk follows results filed as active; i = inactive; ? = inconclusive; / = no result shown; [ ] = dose if it differs, or a comment. Unless noted, calls follow the shape of the dose curve; as a rule, active = well fitted inhibition curve with a large enough effect; inconclusive = small, poorly fitted or top-dose-only effect, or another doubt; inactive = no such curve, though single readings can be large or run the other way. Potency is read from the fitted curve at half-maximal effect.

SMILES	VACV Venus inh	HCV inh	Pf growth 96h	Pf growth 48h	Vaccinia mCherry	NS1 function inh
CCOC(=O)/C(C#N)=C/Nc1cc(C(=O)OCC)cc2c(OC)c(OC)ccc12	-26.9%	?	41.9%	?	?	4.3%
CNc1nnc(CSc2nc3ccccc3s2)s1	-21.0%	-4.0%	0.0%	60.5%	-14.0%[1.46 µM]	-34.4%
CCOC(=O)c1c(CC(C)C)csc1NC(=O)CCl	-1.9%	-2.0%	-23.9%	/	-12.8%	-50.7%
CCCn1c(=O)n(C)c(=O)c2c(SCC(=O)NCc3ccco3)nc(C3CC3)nc21	-7.4%	-4.5%	4.15µM*	/	/	-2.9%
CCCn1c(SCC(=O)Nc2cc(Cl)ccc2Cl)n[nH]c1=O	19.2%	-25.9%	1.17µM*	?	i	/
O=c1[nH]c2ccccc2[nH]c1=O	-6.1%	15.9%	30.6%	11.4%	-15.4%	0.3%
COCC(C)OC(=O)/C(C#N)=C\c1coc2ccc(C)cc2c1=O (configuration not stated)	-7.7%	0.7%	26.0%	77.2%	i	-51.7%
COc1ccc(NC(=O)c2c3c(nc4ccccc24)CCN(Cc2ccccc2)C3)c(OC)c1	/	?	9.28µM*	7.38µM*	/	/
Cn1nc(CC(=O)NCc2ccc(F)cc2)c2ccccc2c1=O	-15.2%	11.2µM*	?	/	-14.5%	-5.2%
COc1ccc(C(CCN2CCN(c3ccccc3)CC2)c2c(OC)cc(OC)c3c(-c4ccccc4)cc(=O)oc23)cc1 (configuration not stated)	-13.9%	-20.8%	4.65µM*	3.29µM*	-10.2%	9.3%
CC(C)C[C@H](NC(=O)OC(C)(C)C)C(=O)N1CCC(C(=O)N[C@@H](Cc2c[nH]c3ccccc23)C(=O)O)CC1	-0.6%	-8.1%	?	-18.4%	-6.2%	5.8%
CCn1c(SCC(=O)n2c(C)c(C)c3ccccc32)nnc1-c1ccco1	/	0.4%	6.57µM*	4.1%	/	-24.5%
CCc1ccc2n(-c3ccc(OC)cc3)c([S-])c(C(=O)Nc3cc(C)cc(C)c3)[n+]2c1	-1.6%	-11.8%	8.28µM*	13.1µM*	1.1%	-2.8%
CC(CC(=O)O)NCC1COc2ccccc2O1 (configuration not stated)	-2.7%	-12.8%	/	/	-6.1%	-4.0%
Oc1cccc(/C=N/Nc2nn3cnnc3c3ccccc23)c1	/	5.1%	3.7%	12.4%	/	-3.1%
COC(=O)C1=C(C)N(Cc2ccc(C)cc2)C(=O)/C1=C\c1cc(OC)c(OC)c(OC)c1	-0.1%	?	33.6%	10.4µM*	-4.6%	22.7%
O=C(Nc1cccc(C(F)(F)F)c1)c1cc(-c2ccc(Cl)cc2)on1	5.8%	/	/	/	-4.3%	/
Cc1ccc(NC=C(S(=O)(=O)c2ccccc2)S(=O)(=O)c2ccccc2)cc1	-6.9%	12.3%	-28.5%	?	i	3.3%
O=C(CCc1nnc(CCc2ccccc2)o1)N1CCCC1c1nccs1 (configuration not stated)	/	10.8%	13.1µM*	0.0%	/	-1.7%
CCc1ccc(OCC(=O)Nc2ncc3c(n2)CC(C)(C)CC3=O)cc1	-14.3%	-9.5%	3.29µM*	8.5%	-17.0%	-1.8%
Cc1ccccc1CC1(CO)CCCN(C(=O)c2ccc(F)cc2)C1 (configuration not stated)	-10.3%	2.6%	?	-11.6%	-2.9%	-0.5%
CCc1cc(C(=O)NNC(=O)CCl)sc1C	/	-15.3%	1.47µM*	1.04µM*	/	/
COc1ccccc1C(=O)NNC(=O)c1ccccc1Br	/	15.1%	10.4µM*	10.0%	/	-0.4%
Cc1cc2cc(C(c3nnnn3CC3CCCO3)N3CCCc4ccccc43)c(=O)[nH]c2cc1C (configuration not stated)	/	0.9%	-20.9%	?	/	5.01µM*
COc1ccc(NC(=O)CSc2nnc(-c3ccccn3)n2N)cc1Cl	/	-23.0%	6.7%[5.75 µM]	7.6%	/	2.5%
SMILES	VACV Venus inh	HCV inh	Pf growth 96h	Pf growth 48h	Vaccinia mCherry	NS1 function inh
CN(C)c1ccc(CC(=O)c2nc3ccccc3s2)cc1	/	7.7%	3.29µM*	?	/	3.1%
O=C(Cc1ccc([N+](=O)[O-])cc1)Nc1cc(C(F)(F)F)cc(C(F)(F)F)c1	-9.5%	-71.7%	14.7µM*	-79.9%	i	-2.7%
CC1(C(=O)NS(=O)(=O)C2CC2)CCCN(C(=O)c2cccc(C(F)(F)F)c2)C1 (configuration not stated)	6.5%	/	/	/	i	/
O=C(NCc1ccccn1)c1cc(-c2ccccc2Cl)nc2ccccc12	-11.2%	-17.6%	?	9.28µM*	-0.4%	2.3%
CCOc1cc2[nH]c(=S)n(C3CCN(Cc4ccccc4)CC3)c(=O)c2cc1OCC	-3.8%	4.5%	?	-9.7%	-22.1%	/
Cc1ccc(Nc2ncnc3sc(C)c(C)c23)cc1	-13.7%	-20.4%	9.28µM*	112.8%	-29.7%	-13.0%
Cn1c(C(=O)c2ccncc2)cc2ccccc21	-24.6%	9.9%	?	13.1µM*	-9.1%	-0.3%
CCC(=O)N1CCN(c2ccccc2NC(=O)c2ccc(OC)c(Cl)c2)CC1	1.0%	-3.9%	7.38µM*	/	-6.9%	4.4%
Nn1c(Cc2ccccc2)nc2ccccc2c1=O	-10.9%	14.1%	/	/	-2.7%	/
Cc1ccc(S(=O)(=O)N2CCOCC2)cc1NC(=O)COc1cccc(-n2cnnn2)c1	-16.9%	4.6%	?	?	-26.7%	/
N#Cc1c[nH]n2c(NC3CCCC3)c(-c3cccc(Cl)c3)nc12	-9.0%	/	/	/	-13.4%	/
CC(CCCN1CCCC1)Nc1ccnc2cc(Cl)ccc12 (configuration not stated)	-8.0%	?	/	/	?	/
CN1CCN(S(=O)(=O)c2ccc(NC(=O)c3cccc(F)c3)cc2)CC1	-5.0%	1.9%	-0.6%	5.5%	-19.8%	-4.8%
Cc1ccc(-c2cc(-c3ccc(C)cc3)[n+](C)o2)cc1	-26.3%	8.91µM*	0.37µM*	1.17µM*	-10.5%	1.4%
CCN1CCN(c2ccc(S(=O)(=O)N3CCOCC3)cc2NC(=O)/C=C/c2ccc([N+](=O)[O-])cc2)CC1	?	25.1µM*	3.7µM*	2.62µM*	?	/
Cc1c(C(=O)N/N=C/c2ccc(N3CCOCC3)cc2)nc2ccccn12	-15.2%	3.5%	-2.2%	?	i	-3.7%
O=C(CSc1nnc(-c2ccco2)n1-c1ccccc1Cl)Nc1cccc(C(=O)O)c1	/	19.3%	8.5%	16.6%	/	26.4%
